Measured values as given in PubChem BioAssay AID485313 (National Center for Advancing Translational Sciences (NCATS), 2010).
Out of some 320,000 compounds screened, about 7,600 (2.4%) were called active. Roughly 3% stayed inconclusive and do not appear here. This excerpt belongs to a sample that is enriched for actives. Values without a mark were called inactive. Calls follow the shape of the dose curve; as a rule, active = well fitted activation curve with a large enough effect; inconclusive = small, poorly fitted or top-dose-only effect; inactive = no such curve, though single readings can be large or run the other way.
Potency is read from the fitted curve at half-maximal effect.

Experiment: qHTS Assay for NPC1 Promoter Activators; also: nearly all actives have a fitted effect of over 60% in size;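 as to activation: reporter is driven by a mutant NPC1 promoter; % of control where 0% means no effect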
Details: Huh7 NPC1 promoter luciferase reporter, 24 h; series mostly up to 9.22 µM; activation: at the top concentration
In short: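 Cells: Huh7 expressing luciferase under the NPC1 promoter, 1500/well. Seeded 2 h, compound added, incubated 24 h at 37 °C. Luciferase reagent, 10 min ambient, then luminescence.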
For O=C(Nc1ccc2c(c1)OCCO2)C1CCCC1, the “activation” value was 21.2%. In the case of Cc1ccc2cc3cc(C(=O)N4CCCCCC4)oc3nc2c1, the Potency is reported as 1.12 µM (active). In the case of COc1ccc(C(=O)N2CCN(c3ccc(C(C)=O)cc3F)CC2)cc1S(=O)(=O)NC1CC1, the “activation” value is reported as 11.8%. In the case of COc1cccc(C(=O)Nc2cccnc2)c1OC, the “activation” value is reported as -1.61%. With O=C(Nc1ccncc1)c1ccc([N+](=O)[O-])cc1Cl the “activation” value was 1.57%. In the case of COc1cccc(OCCOc2cccc(/C=N/n3cnnc3)c2)c1, the Potency is reported as 3.98 µM (active). With N#Cc1ccc(OCC(=O)NC(=O)NC2CCS(=O)(=O)C2)cc1 (configuration not stated) the “activation” value was -3.15%. With CCOC(=O)c1cc2c(nc1NC(=S)Nc1ccccc1)CC(C)(CC)OC2 (configuration not stated) the “activation” value was 0.619%. In the case of COc1ccc(C(=O)OCC(=O)N2CC(=O)Nc3ccccc32)cc1Br, the “activation” value is reported as 0.925%. In the case of NS(=O)(=O)c1ccc(CNC(=O)c2cccc(S(=O)(=O)N3CCc4ccccc43)c2)cc1, the “activation” value is reported as -4.31%. For O=C(CSC(=S)N1CCOCC1)c1ccccc1, the Potency was 0.501 µM (active). In the case of Clc1ccc(-c2csc(-c3ccncc3)n2)cc1, the “activation” value is reported as 29.2%. With COc1ccccc1C(=O)NCC(=O)OCC(=O)Nc1nnc(-c2ccccc2)o1 the “activation” value was -2.61%. For O=C(COC(=O)c1cc(S(=O)(=O)N2CCOCC2)ccc1Cl)NCCc1ccccc1, the “activation” value was 1.28%. In the case of Cc1ccc(C)c(C(=O)COC(=O)Cn2[nH]c(=O)c3ccccc3c2=O)c1, the “activation” value is reported as 0.0714%. For CC(=O)Nc1ccc(SC[C@H](Cc2ccccc2)N2CC[C@@H](C)CCC2=O)cc1, the “activation” value was -0.0057%. In the case of Cn1nc(-c2ccccc2)c2cc([N+](=O)[O-])ccc21, the “activation” value is reported as 3.87%. In the case of CN(C(=O)CSc1nnc(-c2n[nH]c3ccccc23)o1)c1ccccc1, the “activation” value is reported as 5.27%. With CCOc1ccc(C(=O)Nc2nccs2)cc1[N+](=O)[O-] the “activation” value was 28.4%. For Cc1c(NC(=O)CSc2nnc(-c3cccnc3)n2N)c(=O)n(-c2ccccc2)n1C, the “activation” value was -4.26%. In the case of O=C1N/C(=N\N=C\c2ccco2)SC1Cc1ccc(F)cc1 (configuration not stated), the “activation” value is reported as -12.3%. In the case of Cc1cc(NC(=O)c2ccc(F)cc2)ccc1NC(=O)c1ccco1, the “activation” value is reported as 8.51%. With Cc1ccc(/C=N/NC(=O)c2cc3ccccc3cc2O)o1 the “activation” value was 19.5%. For Cc1nc(C)c(C(=O)Nc2ccc(C)c(F)c2)o1, the “activation” value was 9.51%. With COc1ccc2[nH]c(C(=O)Nc3ccccc3Cl)cc2c1 the “activation” value was -24.9%. In the case of Cc1cccc(-n2cnc(C(=O)Nc3cccnc3)c2)n1, the Potency is reported as 2.82 µM (active). For Cc1ccc(S(=O)(=O)Nc2nc(C)cc(N/N=C/c3ccc(O)cc3)n2)cc1, the “activation” value was -0.0493%. For C=CCSc1ccc(S(=O)(=O)N2CCN(C)CC2)cn1, the “activation” value was 1.46%. In the case of C=CCN1CCN(C(=O)CCCc2ccccc2)CC1, the Potency is reported as 0.316 µM (active). With Cc1cc(Cl)ccc1OCc1nc(-c2ccncc2)no1 the Potency was 2.82 µM (active). For CCN(c1ccccc1)S(=O)(=O)c1cc(C(=O)NCc2ccccn2)ccc1C, the “activation” value was -1.04%. With O=C(OCc1cc(=O)n2ccsc2n1)C1(c2ccc(Cl)cc2)CC1 the “activation” value was 1.14%. With COC(=O)c1ccc(OC(=O)c2cnccn2)cc1 the “activation” value was 0.63%. In the case of CSc1ccccc1OCc1cc(C(=O)N2C[C@H]3CC[C@H]2C3)no1, the Potency is reported as 2.82 µM (active). For COc1ccc(-c2csc(Nc3ccccn3)n2)cc1, the Potency was 0.631 µM (active). For O=C(NCc1ccncc1)c1cccc(NS(=O)(=O)c2ccc(F)c(F)c2)c1, the “activation” value was -0.614%. For CN(Cc1ccccc1)C(=O)CSc1nc2ccccc2[nH]1, the “activation” value was 7.29%. For COc1ccc(NC(=O)c2ccc(OC)cc2)cc1, the Potency was 1.78 µM (active). With Cc1ccc(OCCOc2cccc(/C=N/NC(N)=O)c2)cc1 the Potency was 2.82 µM (active). In the case of CC(Sc1nnc(C2CC2)n1C1CC1)C(=O)Nc1ccc(C(N)=O)cc1 (configuration not stated), the “activation” value is reported as -0.479%. In the case of O=c1cc(CCl)nc2scc(-c3ccccc3)n12, the “activation” value is reported as -0.115%. In the case of CC(NC(=O)CSc1nc2c(cc1C#N)CN(C)CC2)c1ccccc1 (configuration not stated), the “activation” value is reported as 0.595%. With CN1C(=O)/C(=C/C=C2\SCCN2C)OC1=S the Potency was 3.98 µM (active). With CN(C(=O)Cn1nnc(-c2ccc(F)cc2)n1)C1CCS(=O)(=O)C1 (configuration not stated) the “activation” value was -1.79%. For CCN(CC)C(=O)c1nc[nH]c1C(=O)N(C)Cc1ccccc1, the “activation” value was -3.28%. In the case of Cn1c(=NC(=O)C2CC2)sc2cc(F)cc(F)c21, the “activation” value is reported as 10.7%. In the case of CC(C)n1c(=O)[nH]c2cc(C(=O)Nc3ccccc3)ccc21, the “activation” value is reported as -1.34%. In the case of Cc1ccnc(NC(=O)c2ccc(NC(=O)c3ccco3)cc2)c1, the Potency is reported as 3.98 µM (active). For COc1ccccc1C(=O)NCCC(=O)NC1=NCCS1, the “activation” value was -0.651%. For COc1ccccc1C(=O)NCC(=O)NCCSc1ccc(Br)cc1, the “activation” value was -3.89%. In the case of CN1CCN(c2ccc(NC(=O)c3ccc4c(c3)[nH]c(=O)n4Cc3ccc(F)cc3)cc2)CC1, the “activation” value is reported as 2.58%. With CC1CCCN(c2ccc(C(=O)NCCc3ccccc3)cn2)C1 (configuration not stated) the Potency was 3.16 µM (active). In the case of Cc1ccccc1-c1nnn(CC(=O)c2ccc(S(=O)(=O)N3CCCC3)cc2)n1, the “activation” value is reported as 0.639%. For CCc1noc(C)c1C(=O)Nc1nc2ccc(OC)cc2s1, the “activation” value was 0.745%. With Clc1ccc(-n2nnnc2-c2cnc(-c3ccccn3)nc2-c2cccs2)cc1 the “activation” value was 0.256%. With CCOCCc1nn2c(=O)cc(CSCC(=O)Nc3cccc(C)c3C)nc2s1 the “activation” value was -1.6%. With COc1cc2ccccc2cc1C(=O)Nc1nc(C)c(C(C)=O)s1 the Potency was 3.98 µM (active). In the case of C=CCNC(=O)c1ccc(C)c(Br)c1, the “activation” value is reported as -3.13%. For O=C(CSc1nnc(COc2ccc(Cl)cc2)n1Cc1ccco1)N1CCNC1=O, the “activation” value was -9.88%. In the case of Nc1ncc(-c2cc3ccccc3oc2=O)s1, the Potency is reported as 2.51 µM (active). In the case of COc1ccc(NC(=O)CC2SC(N3CCCCC3)=NC2=O)cc1OC (configuration not stated), the “activation” value is reported as -0.702%. In the case of CN(C)c1nnnn1-c1ccc(Cl)cc1, the “activation” value is reported as -5.32%. In the case of O=C(CCN1c2ccccc2Sc2ccccc21)Nc1ccccc1, the “activation” value is reported as 0.92%. In the case of Cc1ccccc1OCC(=O)Nc1ccc(N2CCN(C(=O)C(C)C)CC2)c(Cl)c1, the “activation” value is reported as -14.2%. In the case of COc1ccc(Cl)cc1C(=O)OCC(=O)NCc1cccs1, the “activation” value is reported as 0.231%. For CCc1cccc(NC(=O)COC(=O)c2cc(=O)c3ccccc3o2)c1, the “activation” value was -1.37%. For N/C(=N\OC(=O)Cc1ccc([N+](=O)[O-])cc1)c1ccccn1, the “activation” value was 21.7%. In the case of COc1ccc(S(=O)(=O)N2CCOCC2)cc1NC(=O)Cc1c(F)cccc1Cl, the “activation” value is reported as -0.249%. In the case of O=C(NCC(=O)N1CCCCCCC1)c1ccccc1Cl, the “activation” value is reported as 0.782%. For COc1ccccc1/C=C/C(=O)OCC(=O)NC1CCCCCC1, the “activation” value was -2.47%. For Cc1ccc2c(CN3CCN(S(=O)(=O)c4ccccc4C(F)(F)F)CC3)cc(=O)oc2c1, the “activation” value was -2.88%. With CC(=O)c1sc(NC(=O)CCN2C(=O)C3CC=CCC3C2=O)nc1-c1ccccc1 (configuration not stated) the “activation” value was 1.1%. With CCc1ccccc1OCC(=O)Nc1ccc(C)c(S(=O)(=O)N2CCCCCC2)c1 the “activation” value was 0.449%. In the case of O=C(Nc1ccccc1F)c1ccc2c(c1)OCO2, the Potency is reported as 3.98 µM (active). With CCOC(=O)CSc1nnc(-c2cccc(Br)c2)o1 the “activation” value was -1.59%. In the case of COC(=O)CSc1nc(C)c2ccc(OC)cc2n1, the “activation” value is reported as -0.564%. For O=C(/C=C/c1cccc([N+](=O)[O-])c1)OCC(=O)N1CCOCC1, the “activation” value was -3.3%. With COc1ccc(NC(=O)Nc2cccc3cccnc23)cc1 the “activation” value was 16.2%. With O=C1C=C(c2cccc(Cl)c2)C[C@@H](c2ccc(F)cc2)C1 the “activation” value was -2.9%. In the case of CC(C)(C)n1ncc2c(=O)n(Cc3c(Cl)cccc3Br)cnc21, the “activation” value is reported as -3.61%. For CCOC(=O)c1cc(-c2ccccc2C)n(Cc2cc(C)no2)n1, the “activation” value was 0.676%. In the case of O=C(O)c1ccccc1C(=O)Nc1nc(-c2ccccc2)cs1, the “activation” value is reported as 10.8%. For O=C(CCc1nc2sc3c(c2c(=O)[nH]1)CCCC3)NCC(=O)Nc1ccccc1Br, the “activation” value was 0.897%. For CC(C(=O)NC1CCCC1)N1CCN(S(=O)(=O)c2ccccc2Cl)CC1 (configuration not stated), the “activation” value was -3.61%. With CN(C)C1=NC[C@H](Cc2ccccc2)N1CCc1ccc(F)cc1 the “activation” value was -6.2%. With COc1ccc(OC)c(/C=C/C(=O)OCC(=O)Nc2ccc3c(c2)OCCO3)c1 the “activation” value was -4.86%. With CCN(CC)CCN1C(=O)C(=O)/C(=C(/O)c2ccc(OC)c(OC)c2)C1c1ccccn1 (configuration not stated) the “activation” value was -1.38%. In the case of COc1ccc(C(=O)NCCSc2ccccc2C)cc1, the Potency is reported as 1.26 µM (active). For N#CCC(=O)Nc1ccc(C(=O)OCC(=O)Nc2sc3c(c2C#N)CCCC3)cc1, the “activation” value was -0.499%. For Cc1csc(=O)n1CCC(=O)OCC(=O)NNC(=O)c1ccc(Br)cc1, the “activation” value was -1.37%. For CC(=O)c1ccc(N2CCN(CC(O)c3ccccc3)CC2)cc1 (configuration not stated), the “activation” value was -7.6%. With O=C(Nc1ccc(Br)cn1)c1ccc([N+](=O)[O-])o1 the “activation” value was -17.1%. With CSc1ncccc1C(=O)Nc1ccc2c(c1)OCO2 the “activation” value was -0.125%. For COc1ccccc1-c1cc(C(=O)N2CCCCC2)no1, the Potency was 3.55 µM (active). For CC12CCC(C(=O)N3CCN(c4ncccn4)CC3)(c3nc4ccccc4nc31)C2(C)C (configuration not stated), the “activation” value was -0.0128%. For S=C(c1ccc(-c2ccccc2)o1)N1CCCCC1, the Potency was 2.24 µM (active). For NS(=O)(=O)c1ccc(N2C(=O)C3C4CC(C(Br)C4Br)C3C2=O)cc1 (configuration not stated), the “activation” value was -3.28%. For O=C(CNC(=O)c1ccccc1)NCC(=O)OCC(=O)c1ccccc1, the “activation” value was -2.12%. In the case of CC(C)(C)NC(=O)Cn1nnc(-c2ccccc2Cl)n1, the Potency is reported as 3.98 µM (active). In the case of C=CCNC(=O)c1ccc2c3n(nc2c1)-c1ccc(C)cc1CO3, the Potency is reported as 0.501 µM (active). For O=C(COC(=O)c1c(Cl)cccc1Cl)Nc1cccc(S(=O)(=O)NC2=NCCCCC2)c1, the “activation” value was 0.228%. With Cc1cccc(NC(=O)NC(=S)NC(=O)c2ccccc2)c1 the “activation” value was 2.7%. In the case of CS(=O)(=O)N1CCN(C(=O)Cc2ccccc2)CC1, the “activation” value is reported as -1.21%. With CCOc1ccc(C(=O)CCC(=O)NC2=NCCS2)cc1 the “activation” value was -0.182%. With CC(=O)c1sc(N/N=C/c2ccc(C(C)C)cc2)nc1C the Potency was 1 µM (active). With COc1ccc(Cc2nnc(N/N=C/c3ccccc3O)[nH]c2=O)cc1OC the “activation” value was -20.3%. In the case of Brc1ccc(-c2csc(N/N=C/c3cccnc3)n2)cc1, the “activation” value is reported as 3.01%.
